Compound activity from PubChem.
Shown are actives, neighbours in structure and some others; about 11% of the full set was active somewhere.
NS1 function inh = blocks influenza NS1 protein function | Potency, µM (highest dose often 46.1 µM), without a hit: at the highest dose activity, positive = more growth | 0.4% of 270,000 active | AID 2326; calls by dose curve; also: actives are rising curves; nearly all actives have a fitted effect of over 50% in size
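S. cerevisiae expressing influenza A NS1, grown in glucose, washed, then diluted 1:100 into pH 6.0 -URA galactose medium with 23 nl compound. Growth recovery read as OD600; NS1-free strain serves as control.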
Sm TGR block = S. mansoni TGR enzyme inhibition | 3% of 360,000 active | Q962Y6 | AID 485364 | Potency, µM (doses to about 114 µM), inactives show at the top dose activity change, negative = inhibition, actives largely listed as inhibitors | purified TGR, DTNB reduction, TNB absorbance 405 nm; also: % is scaled to controls: 0 for no effect and ±100 for the full control effect; nearly all actives have a fitted effect of over 60% in size
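Kinetic colorimetric format: TGR-catalysed, NADPH-driven DTNB reduction monitored via TNB absorbance. Enzyme dispensed at 20 nM; compound exposure 15 min at room temperature before reaction start.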
Pf growth 48h = P. falciparum growth inhibition at 48 hours (one generation). Potency, µM (titrated, usually from 28.7 µM), for inactives: at the highest dose activity change, negative = inhibition, actives largely listed as inhibitors. AID 504832. 5.9% of 310,000 active. P. falciparum luciferase growth in erythrocytes, 48 h; also: % is scaled to controls: 0 for no effect and ±100 for the full control effect
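In quantitative HTS format, infected erythrocytes bearing luciferase-reporter parasites were treated for a single generation at 37 C. Luminescence after adding detection reagent served as the growth measure.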
AMA1 RON2 block = AMA1-RON2 (P. falciparum) interaction inhibition | Potency, µM (highest dose often 58.2 µM), for inactives: at the top dose activity change, negative = inhibition, hits mostly inhibitors | 0.2% of 360,000 active | AlphaScreen AMA1-biotinylated RON2 peptide binding | AID 720542;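 also: 0% = vehicle wells and -100% = peptide control; nearly all actives have a fitted effect of over 45% in size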
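AMA1 (3D7) with his tag at 25 nM final met compounds first, then biotinylated RON2 peptide at 25 nM; detection used donor plus acceptor beads, 10 µg/mL apiece, read by AlphaScreen after 30 min at room temperature.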
Pf growth 96h = inhibits malaria parasite growth, 96 h; P. falciparum luciferase reporter growth, 96 h; Potency, µM (top dose mostly 28.7 µM), inactives show top-dose activity change, negative = inhibition, hits mostly inhibitors; 6.9% of 320,000 active; AID 504834; also: % is scaled to controls: 0 for no effect and ±100 for the full control effect
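Delayed-death screen, second-generation endpoint: infected erythrocytes, 2% hematocrit, 0.05% parasitemia final; 96 hours at 37 C, 5% CO2; luciferase detection reagent; luminescence decrease equals reduced growth.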
Starred values were filed as active, the others as inactive; i = inactive; ? = inconclusive; . = not tested or not shown; [ ] = another dose, or the depositor's remark. Unless noted, calls follow the shape of the dose curve; as a rule, active = well fitted curve in the direction sought with a large enough effect; inconclusive = small, poorly fitted or top-dose-only effect, or another doubt; inactive = no such curve, though single readings can be large; an effect the other way counts as inactive or inconclusive. Potency is read from the fitted curve at half-maximal effect.

SMILES | NS1 function inh | Sm TGR block | Pf growth 48h | AMA1 RON2 block | Pf growth 96h
Cc1ccc(N(CN2C(=O)c3ccccc3C2=O)C(=O)c2ccc([N+](=O)[O-])cc2[N+](=O)[O-])cc1 | 20% | -5% | 20% | -19% | 3.7µM*
C[n+]1ccn(CC(=O)c2cc(C(C)(C)C)c(O)c(C(C)(C)C)c2)c1 | 6% | -23% | 9.3µM* | -1% | 20%
CCOc1ccc(NC(=O)c2cccc(-n3cnnn3)c2)cc1 | -1% | -3% | 5% | -2% | -20%
C=CCc1cc(Cl)ccc1OCCNCCCOC | -6% | -15% | -10% | 27% | 13µM*
CCOc1ccc2nc(SCC(=O)NCc3ccco3)sc2c1 | -21% | -32% | 8.3µM* | ? | -6%
Cc1ccc(-n2c(O)cnc2Nc2nc(C)cc(C)n2)cc1 | 5% | 0% | 13% | -16% | 0.29µM*
CCn1c(CNC(=O)c2ccc(OC)cc2)nnc1SCC(=O)Nc1ccc(OC)cc1 | . | 9% | . | . | .
O=C(/C=N\O)NCCCNCc1ccccc1 | 6% | -1% | -5% | 23% | 5.9µM*
Cc1ccc(S(=O)(=O)N(CC(=O)N2CCN(c3ccccc3F)CC2)C2CCCCC2)cc1 | 6% | -17% | . | -16% | 10µM*
Cc1nc(Nc2ccc3c(c2)OCCO3)c2c(C)c(C)sc2n1 | . | 0% | 3% | -25% | 38%
C=CCn1c(-c2cccc(Cl)c2)n[nH]c1=S | -41% | -26% | 0% | 112% | -14%
O=C(Nc1nc(-c2ccccc2)cs1)C1COc2ccccc2O1 (stereo unspecified) | -9% | 1% | 7% | -4% | 55%
C[C@H]1CN([C@@H](C)CO)C(=O)c2cccc(NS(=O)(=O)c3ccc(F)cc3)c2O[C@H]1CN(C)S(=O)(=O)c1cn(C)cn1 | . | . | . | 2% | .
Cc1noc(C)c1S(=O)(=O)Nc1ccc(C(C)C)cc1 | -30% | -6% | 1% | 0% | ?
COc1ccccc1CNC(=O)CCCn1c(=O)c2ccccc2n(Cc2ccccc2C#N)c1=O | . | 4% | . | . | .
O=C(NCCC(=O)N(Cc1ccco1)Cc1cccs1)c1ccccc1Cl | . | 45µM* | ? | -7% | ?
Cc1nn(Cc2ccccc2)c(Cl)c1/C=C/C(=O)OCC(=O)NC(C)C(C)C (stereo unspecified) | . | 0% | -8% | 1% | -18%
CC(C(=O)OCC(=O)c1cccc([N+](=O)[O-])c1)N1C(=O)C2C3C=CC(C3)C2C1=O (stereo unspecified) | -1% | -1% | 18% | 5% | 40%
COc1cccc(C2(c3cccc(OC)c3)CC2C(=O)Nc2cccc3ccccc23)c1 (stereo unspecified) | 7% | 0% | 9.3µM* | -7% | 5.2µM*
Cc1ccc(S(=O)(=O)N2CCCc3cc(NC(=O)c4cccc(Cl)c4)ccc32)cc1 | . | 8% | . | . | .
COc1ccc(C(CCN2CCN(c3ccccc3)CC2)c2c(O)cc(OC)cc2OC)cc1 (stereo unspecified) | -1% | 7% | 1µM* | ? | 0.47µM*
COc1ccc(C(C(=O)Nc2ccc(C(C)C)cc2)N(C)C(=O)Cc2cccs2)cc1 (stereo unspecified) | . | 10% | . | . | .
Cc1cccc(NC(=O)c2cc(-c3c(C)cc(C)cc3O)n[nH]2)c1 | 5% | -1% | 0% | 21% | 15µM*
COC(=O)Cn1c(=NC(=O)CCS(=O)(=O)c2ccccc2)sc2c(OC)ccc(OC)c21 | 16% | ? | -4% | 5% | 24%
CN(C)c1oc(-c2ccccc2[N+](=O)[O-])nc1C#N | -3% | 35µM* | -7% | -3% | 3%
SMILES | NS1 function inh | Sm TGR block | Pf growth 48h | AMA1 RON2 block | Pf growth 96h
O=C(COC(=O)c1cc(S(=O)(=O)N2CCOCC2)ccc1Cl)NCc1ccco1 | . | -32% | 39% | 12% | 23%
COc1ccc(/C=N/NC(=O)c2c(-c3ccccc3)noc2C)cc1[N+](=O)[O-] | -1% | -2% | 2% | 1% | -20%
COc1ccccc1-c1cc(C(F)(F)F)nc(N2CCN(c3ccc(F)cc3)CC2)n1 | -9% | 0% | -2% | -2% | 13µM*
CCCCCCC(=O)N1CCC(c2nc3c(nnn3Cc3ccccc3Cl)c(=O)[nH]2)CC1 | -25% | 9% | 13µM* | -8% | ?
COC(=O)CN(Cc1ccco1)S(=O)(=O)c1ccccc1 | 9% | 22µM* | ? | -5% | .
COc1ccc(C(=O)N2CCc3cc(OC)c(OC)cc3C2)cc1OC | 4% | 0% | 17% | 6% | ?
CCC1CCCCN1C(=O)COc1ccccc1NC(C)=O (stereo unspecified) | . | 50µM* | -16% | -11% | 33%
CCCN(CC(=O)Nc1ccccc1C)C(=O)Cc1n[nH]c(=O)c2ccccc12 | . | -5% | -15% | -8% | -5%
O=C(c1cc(C2CC2)on1)N1CCCC(N2CCN(c3cccc(C(F)(F)F)c3)CC2)C1 (stereo unspecified) | -22% | ? | 12µM* | ? | 0%
Cc1cccc2cc(CN(Cc3ccco3)C(=O)c3cccs3)c(=O)[nH]c12 | -10% | -26% | 10µM* | -6% | 9.3µM*
O=C(NCc1ccc(F)cc1)C(c1ccc(Cl)cc1)N(C(=O)c1csnn1)C1CC1 (stereo unspecified) | 14% | -2% | -8% | 16% | -18%
O=C(COc1c(Cl)cc(Cl)cc1Cl)c1ccc(Cl)cc1 | 4% | 1% | 0% | 4%[2.32 µM] | 12µM*
O=C(NCCc1ccccc1)c1cc(-c2ccc(Cl)c(Cl)c2)on1 | . | 4% | . | . | .
COc1ccc(S(=O)(=O)NCC(c2ccco2)S(=O)(=O)c2cccs2)cc1F (stereo unspecified) | . | 0.1µM* | . | . | .
C=CCc1ccc(OCC(O)CN2CCC(Cc3ccccc3)CC2)c(OC)c1 (stereo unspecified) | 0% | 50µM* | ? | -7% | ?
CC(=O)N1CCN(C(=O)c2cc3c(s2)CCC(C)C3)CC1 (stereo unspecified) | . | 2% | 36% | -12% | 33%
Clc1ccc2oc(-c3ccccc3)cc(=NCCCN3CCOCC3)c2c1 | . | -28% | 4.7µM* | -6% | ?
O=C(COc1ccccc1)N(Cc1cccnc1)c1nc2ccc(Cl)cc2s1 | . | 5% | . | . | .
CC(C)(C)OC(=O)NCc1ccc(NC(=O)c2nc[nH]c2C(=O)NCCNC(=O)c2[nH]cnc2C(=O)Nc2ccc(CNC(=O)OC(C)(C)C)cc2)cc1 | . | . | . | 121% | .
O=C(c1ccc(-n2cccc2)cc1)N1CCCCC1 | . | -1% | 57% | -7% | 78%
CSc1nc(O)c(C(c2ccc(O)cc2)c2c(O)nc(SC)[nH]c2=O)c(=O)[nH]1 | -5% | ? | -12% | -11% | 35%
C#CCOCCOCCOCCNc1nc(N2CCN(C(=O)C(Cc3cc4ccccc4[nH]3)n3cc(C(N)C(C)CC)nn3)CC2)nc(N2CCN(C(=O)C(Cc3cc4ccccc4[nH]3)n3cc(C(N)C(C)CC)nn3)CC2)n1 (stereo unspecified) | -1% | -35% | ? | -22% | 4.1µM*
Cc1cccc(N2CCN(C(=O)CC(NC(=O)c3ccccc3Cl)c3ccccc3)CC2)c1C (stereo unspecified) | 14% | 1% | ? | 7% | ?
COc1cc2c(cc1Cl)/C(=C\CCN(C)C)c1ccccc1S2 | -14% | 28µM* | 10µM* | -26% | 10µM*
CCCCOC(=O)C(C)Oc1ccc(=O)n(-c2ccccc2)n1 (stereo unspecified) | -5% | -2% | . | -1% | ?
O=C(Nc1ccc(S(=O)(=O)NCc2ccco2)cc1)c1ccncc1 | 1% | -5% | 1% | -9% | .
